From PubChem BioAssay AID1240 (Sanford-Burnham Center for Chemical Genomics, 2008)
Screen size: about 50,000 compounds; about 800 (1.6%) showed an effect of 50% or more. The full list was thinned out, with strong results kept by preference.

biological target: Bcl-2-like protein 10 (Homo sapiens) (UniProt Q9HD36); experiment: Phenotype converters, Bcl-B/TR3 peptide binding displacement, primary biochemical FP (AID 1240); conditions: GST-Bcl-B / FITC-TR3 peptide fluorescence polarization; stronger effect = higher value; compound at 3.75 mg/L;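 also: 0% = Bcl-B with tracer peptide and DMSO and 100% = tracer peptide lacking Bcl-B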
Sequence (Q9HD36 whole entry, looked up): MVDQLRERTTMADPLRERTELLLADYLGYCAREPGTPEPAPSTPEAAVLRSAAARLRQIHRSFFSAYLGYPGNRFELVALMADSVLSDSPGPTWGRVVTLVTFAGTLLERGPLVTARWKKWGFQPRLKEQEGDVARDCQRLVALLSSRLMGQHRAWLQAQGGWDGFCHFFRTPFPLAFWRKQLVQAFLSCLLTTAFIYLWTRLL

Structure (SMILES)	displacement [%]
COc1cccc(NC(=O)CCCN2C(=O)c3cccc4cccc(c34)C2=O)c1	6.9
O=C1OC(c2cccc(Cl)c2)=N/C1=C\c1ccc(OC(=O)c2cccc([N+](=O)[O-])c2)cc1	71.9
O=C(COc1ccc(Cl)cc1)N/N=C/c1ccc(I)o1	-6
CC(C)C(=O)Nc1ccc(Cl)cc1C(=O)O	8.1
CCC(=O)Nc1cccc2c1C(=O)c1ccccc1C2=O	11.2
COc1ccc2c(c1)OCC/C2=N\OC(=O)c1ccccc1OC	-7.8
O=C(NN1C(=O)/C(=C\c2ccccn2)SC1=S)c1ccccc1	-15.1
CC(C)CC(NC(=O)c1ccccc1)C(=O)OCC(=O)N1c2ccccc2Sc2ccccc21 (stereo unspecified)	9.1
O=C1OC(c2ccccc2F)=N/C1=C\c1ccc(Br)cc1	9
O=C1NC(=O)N(c2ccccc2Cl)C(=O)/C1=C\C=C\c1ccco1	15.6
CCOc1ccc(N2C(=O)S/C(=C\c3ccco3)C2=O)cc1	92.2
Cc1ccc(OCC(=O)N/N=C\c2ccc(-c3ccc(Cl)cc3)o2)cc1	38.4
CN1C(=O)/C(=C\c2ccc(-c3ccc(F)c(Cl)c3)o2)SC1=S	3.9
COc1cc(/C=C(\C#N)c2nc3ccccc3[nH]2)ccc1OCC(=O)O	43.5
CCC1=NN2C(=N)/C(=C/c3ccc(OC)c(OC)c3)C(=O)N=C2S1	-1.4
O=C(Nc1cccnc1)c1ccc(-c2ccc(Br)cc2)o1	-5.1
O=C(CCCN1C(=O)c2ccccc2C1=O)Nc1cccnc1	20.6
O=c1oc2c(CN3CCOCC3)c(O)ccc2cc1-c1nc2ccccc2[nH]1	139
COc1cccc(C2C(C(=O)Nc3ccccc3)=C(C)N=c3s/c(=C\c4cccs4)c(=O)n32)c1 (stereo unspecified)	79.1
Cc1ccc(NC(=O)c2cccc(C(=O)Nc3ccc(C)c(C)c3)c2)cc1C	-0.1
O=C(COc1ccccc1Cl)Nc1ccc2nn(-c3ccccc3)nc2c1	78.4
N#C/C(=C\c1cccs1)c1nc(-c2ccc(Br)cc2)cs1	5.9

Structure (SMILES)	displacement [%]
CC(=O)Nc1cccc(NC(=O)c2cccc(I)c2)c1	-1.5
C=CCc1ccccc1OCCn1cc(/C=C2/SC(=S)N(CC)C2=O)c2ccccc21	11.6
Cc1nc(C)c(/C(O)=C/c2nc3ccc([N+](=O)[O-])cc3oc2=O)s1	-12
O=C(COC(=O)CN1C(=O)c2ccccc2C1=O)Nc1cccc2ccccc12	-8.1
CCC(=O)N1CCN(c2nc3ccc([N+](=O)[O-])cc3s2)CC1	-8.8
CC(=O)n1cc(/C=C2\N=C(c3ccc(C(C)(C)C)cc3)OC2=O)c2ccccc21	72.1
CCOc1ccc(/C=C2\SC(=S)N(CCC(=O)Nc3ccccn3)C2=O)cc1	-4.3
C=CCN(CC=C)C(=O)COc1ccc(Cl)cc1	-5.1
CC1=NN(C(=O)c2cccnc2)C(O)(c2ccccc2)C1 (stereo unspecified)	-6.3
Cc1onc(-c2c(F)cccc2Cl)c1C(=O)NCc1ccccn1	-5.5
Cc1cc(/C=C2/NC(=O)NC2=O)c(C)n1-c1cccc(Cl)c1	10
CCC1S/C(=N/N=C/c2ccc3c(c2)OCO3)NC1=O (stereo unspecified)	-13.8
CCOC(=O)C1=C(O)/C(=C/c2ccc(Cl)cc2)SC1=Nc1ccc(OC)cc1	3.1
CCOC(=O)C1=C(C)N=c2s/c(=C\c3ccc(N(C)C)o3)c(=O)n2C1c1ccc(F)cc1 (stereo unspecified)	-22.6
COc1c(Cl)cc(C(=O)Nc2c(C)cccc2C)cc1Cl	6.7
Cc1cc(Cl)ccc1OCC(O)CN1C(C)CCCC1C (stereo unspecified)	0.8
O=C1/C(=C/c2ccc(Br)cc2)SC(=S)N1Cc1ccco1	104
CCOC(=O)C1=C(C)N=c2s/c(=C\c3ccc(Br)o3)c(=O)n2C1c1cccc(OC)c1 (stereo unspecified)	10.7
C/C(=N\Nc1nc(C)cc(-c2ccccc2)n1)c1cccc(N)c1	-15.5
O=C(NC(NC(=S)Nc1cccc2ccccc12)C(Cl)(Cl)Cl)c1ccccc1 (stereo unspecified)	18.6
Cc1cc(/C=C2/NC(=O)NC2=O)c(C)n1-c1ccc(Cl)cc1	10.7
CCOc1ccc2nc(SC)nc(C)c2c1	-3.6

Structure (SMILES)	displacement [%]
Cc1ccc(C(=O)/C=C/Nc2cccc(O)c2)cc1	-0.4
Cc1ccsc1/C=C(\C#N)c1nc(-c2cccc(Br)c2)cs1	95.2
COC(=O)c1c(-c2cc(C)ccc2C)csc1N	-6.2
CCOC(=O)COc1ccc(/C=C2\C(=O)NC(=O)N(c3ccc(OC)cc3)C2=O)cc1OC	0.6
COc1cc([N+](=O)[O-])ccc1-c1ccc(/C=C2\C(=O)N(c3ccc(S(N)(=O)=O)cc3)N=C2C)o1	5.3
N#Cc1ccccc1N=C1CCCN1Cc1ccccc1	17.4
Cc1cc(C)cc(N2C(=O)NC(=O)/C(=C\c3ccccc3C)C2=O)c1	6.3
Cc1ccc(C2/C(=C(\O)c3ccccc3)C(=O)C(=O)N2c2nncs2)cc1 (stereo unspecified)	11.3
O=c1c2c(nc3cc(-c4ccc(Cl)cc4)[nH]n13)CCS2	115
Cc1ccc(-c2nc3ncccc3o2)cc1NC(=O)/C=C/c1ccco1	116
Cc1ccc(S(=O)(=O)Nc2ccccc2C(=O)Nc2ccccc2)cc1	9.6
CC1=C(C(=O)OC(C)C)C(c2ccccc2)N2C(=O)CCSC2=N1 (stereo unspecified)	61.6
O=c1/c(=C/c2ccc(C(F)(F)F)cc2)sc2nc3ccccc3n12	2
COc1ccc(/C=N\N2CCN(c3ccccc3OC)CC2)cc1OC	-6.7
O=C(CN1C(=O)/C(=C/c2ccccc2)SC1=S)Nc1cccc(Br)c1	11.9
Cc1cc(C=C2C(=O)NC(=O)NC2=O)c(-c2ccccc2)n1-c1ccccc1	150
Cc1ccc(N2C(=O)C(Cl)=C(Nc3ccccc3F)C2=O)c(C)c1	71.5
CN(C)/C=C/C=C/C(=O)c1ccc(/C=C/C=C/N(C)C)o1	36.1
CCOc1ccc(C(=O)Nc2ccc3oc(-c4ccncc4)nc3c2)cc1Cl	-9.5
COc1ccc(C(=O)N2CCN(Cc3ccccc3C)CC2)cc1OC	-1
Cc1cccc(/C=C2/SC(=S)N(Cc3ccccc3)C2=O)c1	13.4
COc1cc(/C=C(\C#N)c2nc3ccccc3[nH]2)c(Br)cc1O	-96.8
